Results published in the supplement of paper PMC12532568.
Where a name gives a salt, the structure may show the parent alone.

Test system: Danio rerio larvae Tg(actc1b:ZsGreen-LC3), 3 dpf
Test: LC3 puncta relative area vs vehicle, without NH4Cl (log2 fold change); higher = more autophagosomes
Details: 10 µM; treatment time 16 h; NH4Cl: none
Method: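 Transgenic Tg(actc1b:ZsGreen-map1lc3) zebrafish larvae (2 dpf) were treated for 16 h with Tocris library compounds at 10 µM (n = 12 larvae per compound). Skeletal-muscle LC3 puncta area relative to body area was measured by high-content confocal imaging before and after 4 h of 100 mM NH4Cl (autophagic flux), normalised to vehicle (DMSO), and reported as log2 fold change.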

SMILES	LC3 puncta (log2)
CN1CCC(=C2c3ccccc3CC(=O)c3sccc32)CC1 [Ketotifen fumarate]	0.589
N=C(N)S/C=C\C(=O)O [ZAPA sulfate]	0.0963
O=C(O)c1cc(=O)c2c(Cl)cc(Cl)cc2[nH]1 [5,7-Dichlorokynurenic acid]	-0.0706
O=C1CC2(CCCC2)CC(=O)N1CCCCNCC1COc2ccccc2O1 (stereo not given)	-0.00847
O=C(OCCN1CCCCC1)c1c[nH]c2ccccc12	0.11
CC(C)(C)NC[C@H](O)COc1nsnc1N1CCOCC1 [(S)-Timolol maleate]	0.305
CCCCCCN(CCCCCC)C(=O)Cc1c(-c2ccc(Cl)cc2)[nH]c2ccc(Cl)cc12	0.364
Cc1noc(NS(=O)(=O)c2ccc(N)cc2)c1C [Sulfisoxazole]	0.239
CNC(=O)c1cc2c(cn1)[nH]c1ccccc12	0.13
N=C(N)SCCc1c[nH]cn1 [Imetit dihydrobromide]	0.595
COC(=O)C1=C(C)NC(C)=C(C(=O)OCCSc2ccccc2)C1C (stereo not given)	0.00326
C/N=C(/NC#N)NCCSCc1csc(NC(=N)N)n1 [Tiotidine]	0.383
N[C@H](C(=O)O)c1cc(O)cc(O)c1	0.537
CC(=O)NCC(=O)N[C@H](CCC(=O)O)C(=O)O [N-Acetylglycyl-D-glutamic acid]	-0.0216
O=c1nc2ccccc2c2n1CC(CN1CCN(c3ccccc3)CC1)N2 (stereo not given)	0.0176
c1ccc2sc(N3CCN(Cc4ccc5c(c4)OCO5)CC3)nc2c1 [2-[1-(4-Piperonyl)piperazinyl]benzothiazole]	0.135
COc1ccc2[nH]c(I)c(CCNC(C)=O)c2c1 [2-Iodomelatonin]	0.515
CC(=O)N1CCN(C)CC1 [1-Acetyl-4-methylpiperazine hydrochloride]	0.18
Clc1cccc(Nc2nnc(-c3ccccc3)c3ccccc23)c1	0.29
O=C1CN(/N=C/c2ccc(-c3ccc([N+](=O)[O-])cc3)o2)C(=O)N1 [Dantrolene, sodium salt]	0.18

SMILES	LC3 puncta (log2)
CN(C)CCCSC(=N)N [Dimaprit dihydrochloride]	0.203
CSc1ccc2c(c1)C(N1CCN(C)CC1)Cc1ccccc1S2 (stereo not given) [Methiothepin maleate]	-0.425
N[C@@H](CSS(=O)(=O)O)C(=O)O [S-Sulfo-L-cysteine sodium salt]	-0.101
CCC(C)N(C)C(=O)c1cc2ccccc2c(-c2ccccc2Cl)n1 (stereo not given)	-0.0562
CC(C)NC[C@@H](O)COc1cccc2ccccc12 [(R)-(+)-Propranolol hydrochloride]	0.00434
CC(N)(Cc1ccc(O)c(O)c1)C(=O)O (stereo not given)	0.269
O=S(=O)(c1cccc2cnccc12)N1CCCNCC1 [Fasudil hydrochloride]	0.598
NC(C(=O)O)c1cc(O)cc(O)c1 (racemic)	0.194
C=C1C(=O)O[C@H]2[C@H]1CC/C(C)=C/CC[C@@]1(C)O[C@@H]21 [Parthenolide]	0.0168
O=C(O)c1cc(O)c2ccc(Cl)cc2n1 [7-Chlorokynurenic acid]	0.0331
c1ccc2oc(C3=NCCN3)cc2c1 [2-BFI hydrochloride]	0.0586
CC1(C(=O)O)NCCc2cc(O)c(O)cc21 (stereo not given) [Salsolinol-1-carboxylic acid]	0.463
CC(CCc1ccc(O)cc1)NCCc1ccc(O)c(O)c1 (stereo not given) [Dobutamine hydrochloride]	-0.094
NC(=O)Nc1sc(-c2ccc(F)cc2)cc1C(N)=O	0.302
COc1cc(C(=O)OCCCN2CCCN(CCCOC(=O)c3cc(OC)c(OC)c(OC)c3)CC2)cc(OC)c1OC [Dilazep]	0.175
Cc1ccc(OCC(O)C(C)NC(C)C)c2c1CCC2 (stereo not given) [ICI 118,551 hydrochloride]	-0.0345
COCCOC(=O)C1=C(C)NC(C)=C(C(=O)OC(C)C)C1c1cccc([N+](=O)[O-])c1 (stereo not given) [Nimodipine]	0.31
Nc1nc2ccc(OC(F)(F)F)cc2s1 [Riluzole]	0.289
CC(C)NC[C@H](O)COc1cccc2ccccc12 [(S)-(-)-Propranolol hydrochloride]	0.355
NC(N)=Nc1ccc(Cl)cc1 [4-Chlorophenylguanidine hydrochloride]	-0.45
